The values that follow come from PubChem BioAssay (Tox21).

A short description of test [1]: qHTS assay to identify small molecule antagonists of the estrogen related receptor (ERR) signaling pathway from Tox21 library - cell viability counter screen (AID 1224834). Note: nearly all actives have a fitted effect of over 30% in size. Note: potency is the fitted concentration of half-maximal effect. The method, boiled down:
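Seeded ERR cells were rested 6 h at 37 C/5% CO2 before compounds, positive and negative controls or DMSO were added. Incubation continued for 17.5 h, and viability was then quantified by CellTiter-Fluor fluorescence.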

Test [2] concerns the target Luciferin 4-monooxygenase (Photinus pyralis) (UniProt P08659). Kind of test: qHTS assay to identify small molecule inhibitors of firefly luciferase (AID 1224835). Note: nearly all actives have a fitted effect of over 25% in size. Note: potency is the fitted concentration of half-maximal effect. In a few lines: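 Biochemical qHTS: compounds run as interplate titrations against purified firefly enzyme, with D-luciferin and ATP each at its KM concentration. Light output recorded by CCD imaging.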
In general terms: In qHTS, concentration-response curves come from the screen itself.

Test [3] can be described thus: qHTS assay to identify small molecule antagonists of the estrogen related receptor signaling pathway with the pleiotropic PPARgamma coactivator (PGC) from Tox21 10K library - cell viability counter screen (AID 1224840; active = well fitted cell-killing curve with a large enough effect in the repeat runs, not every such curve was filed as active; note: nearly all actives have a fitted effect of over 40% in size; note: potency is the fitted concentration of half-maximal effect). The method, boiled down: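 Seeded PGC/ERR cells (2,000/well, 6 h, 37 C/5% CO2) get compound by pin tool; 17.5 h incubation at 37 C; CellTiter-Fluor added, 30 min, fluorescence measured.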

Test [4] has as its target Thyrotropin receptor (Homo sapiens) (UniProt P16473). In words: qHTS assay to identify small molecule agonists of the thyroid stimulating hormone receptor (TSHR) signaling pathway (AID 1224843; calls by dose curve; note: nearly all actives have a fitted effect of over 45% in size). In a few lines:
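Agonist-mode screen: TSHR HEK293 cells received test chemicals for half an hour at room temperature, then HTRF cAMP detection reagents for one hour prior to fluorescence measurement. Each chemical ran as a 15-concentration series, triplicated.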

Test [5] is described as follows: qHTS assay to identify small molecule agonists of the hypoxia (HIF-1) signaling pathway - cell viability counter screen (AID 1224844; calls by dose curve; note: nearly all actives have a fitted effect of over 50% in size). In a few lines:
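HRE-bla ME-180; 0.5% dFBS; cpd 17 h, 37C, 5% CO2; CellTiter-Glo lum., 30 min RT, post-FRET read, same wells.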

Test [6] can be described thus: qHTS assay to identify small molecule agonists of H2AX (AID 1224845; active = well fitted activation curve with a large enough effect in the signal ratio in the repeat runs, not every such curve was filed as active; the % refers to the signal ratio). In a few lines: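 Wild-type CHO-K1 cells, plated overnight, exposed 3hr at 37C to 15 concentrations (0.76% DMSO final). Lysed, then HTRF anti-pH2AX (S139) cryptate and anti-H2AX-d2 antibodies, 24 hr room temperature; 665/620 nm emission read.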
A short description of test [7]: qHTS assay to identify small molecule agonists of H2AX - cell viability counter screen (AID 1224847; calls by dose curve; note: nearly all actives have a fitted effect of over 30% in size; note: potency is the fitted concentration of half-maximal effect). In a few lines:
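Read-out: CellTiter-Glo luminescence, 30 min RT. Cells: wild-type CHO-K1, 1000/well, 10% FBS, plated overnight at 37C. Treatment: 15 concentrations, 3 hr, 37C, 0.76% DMSO.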

The nature of test [8]: qHTS RealTime-Glo MT Cell Viability Assay in HepG2 cells - 24 hour (AID 1224867). Note: nearly all actives have a fitted effect of over 50% in size. In a few lines: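 Tox21 10K library screened in qHTS format on HepG2 cells carrying RealTime-Glo reagents. Compounds were added after a 5 h preincubation, and the luminescent signal from continuous culture was measured repeatedly during 40 h treatment.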
Test [9] is described as follows: A CellTox Green Cytotoxicity Assay to monitor cytotoxicity in HEK293 cells - 0 hour (AID 1224869). Note: nearly all actives have a fitted effect of over 50% in size. In a few lines:
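Tox21 screen in HEK293: membrane-impermeant cyanine dye fluoresces on binding dead-cell DNA; compound pinned 5 h post-seeding, plates held at 37 C, signal read repeatedly through 40 h.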

For test [10], the target named is Nuclear receptor subfamily 1 group I member 3 (Homo sapiens) (UniProt Q14994). Kind of test: qHTS assay to identify small molecule antagonists of the constitutive androstane receptor (CAR) signaling pathway (AID 1224838).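 Note: HepG2 cells stably expressing hCAR with CYP2B6 luciferase reporter stimulated by CITCO; nearly all actives have a fitted effect of over 40% in size.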 Note: potency is the fitted concentration of half-maximal effect. The method, boiled down:
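Human hepatoma HepG2 cells expressing hCAR and a CYP2B6 promoter (2.2 kb) luciferase construct; compound titration (15 points) with 50 nM CITCO final, 24 h at 37 C/5% CO2; luminescence via ONE-Glo after 30 min at room temperature.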

Test [11] has the same target. In words: qHTS assay to identify small molecule agonists of the constitutive androstane receptor (CAR) signaling pathway (AID 1224839).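 For activation: HepG2 cells stably carrying human CAR and a CYP2B6 luciferase reporter; series mostly up to about 92 µM.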 Note: nearly all actives have a fitted effect of over 15% in size. Note: potency is the fitted concentration of half-maximal effect. In a few lines: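 In this screen, CAR-driven CYP2B6 promoter activity is measured by luminescence in HepG2-CYP2B6-hCAR cells after 24 h with test compounds and 0.75 uM PK11195 (final concentration).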
Test [12] can be described thus: qHTS assay to identify small molecule agonists of the hypoxia (HIF-1) signaling pathway (AID 1224846; active = well fitted activation curve with a large enough effect in the signal ratio in the repeat runs, not every such curve was filed as active; the % refers to the signal ratio). In a few lines: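 Reporter induction in HRE-bla ME-180 cells is taken as agonism: cells sit 5 hrs after plating, receive compounds or DMSO only, incubate 17 hrs at 37C under 5% CO2, and are loaded with CCF4-AM for beta-lactamase FRET measurement.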
Test [13] is described as follows: qHTS RealTime-Glo MT Cell Viability Assay in HEK293 cells - 32 hour (AID 1224868). Note: nearly all actives have a fitted effect of over 50% in size. Note: potency is the fitted concentration of half-maximal effect. In a few lines: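 Luminescence generated by NanoLuc from substrate produced by living HEK293 cells served as the viability signal. Each value reflects the reading at its stated time point during continuous 40 h compound exposure at 37 C.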
Test [14] is described as follows: qHTS assay to identify small molecule agonists of the constitutive androstane receptor (CAR) signaling pathway - cell viability counter screen (AID 1224836). Note: nearly all actives have a fitted effect of over 45% in size. Note: potency is the fitted concentration of half-maximal effect. In a few lines: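 Compound titrations (15 concentrations) went onto HepG2-CYP2B6-hCAR cells 4 h after seeding, alongside PK11195 at a final 0.75 uM; a 23 h, 37 C/5% CO2 incubation preceded CellTiter-Fluor viability measurement.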

The nature of test [15]: qHTS assay to identify small molecule antagonists of the constitutive androstane receptor (CAR) signaling pathway - cell viability counter screen (AID 1224837). Note: series mostly up to about 92 µM; nearly all actives have a fitted effect of over 45% in size. In a few lines: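 To flag cytotoxic false antagonists, HepG2 hCAR/CYP2B6-2.2kb cells were treated 23 hr with 15-concentration compound series and 50 nM CITCO at 37 C/5% CO2; CellTiter-Fluor fluorescence was the measured end point.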

A short description of test [16]: qHTS assay to identify small molecule antagonists of the estrogen related receptor signaling pathway with the pleiotropic PPARgamma coactivator (PGC) from Tox21 10K library (AID 1224841; call rule not given here). In a few lines:
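Test chemicals dissolved in DMSO were applied to pre-incubated (6 h) PGC/ERR cells at 2,000 cells/well for an 18 h, 37 C treatment; reporter luminescence was then read using One-Glo.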

The nature of test [17]: qHTS assay to identify small molecule agonists of the estrogen related receptor signaling pathway with the pleiotropic PPARgamma coactivator (PGC) from Tox21 10K library (AID 1224842). Note: nearly all actives have a fitted effect of over 15% in size. The method, boiled down: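 PGC/ERR reporter cell line, 2,000 cells per well, incubated 6 h at 37 C before 23 nL compound in DMSO was added. After 18 h at 37 C, One-Glo luminescence read following 30 min at room temperature.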

Test [18] can be described thus: qHTS assay to identify small molecule antagonists of the estrogen related receptor (ERR) signaling pathway from Tox21 library (AID 1224848). Note: nearly all actives have a fitted effect of over 50% in size. In a few lines: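 Quantitative high-throughput format: ERR reporter cells (2,000/well) pre-incubated 6 h, treated 18 h at 37 C with compounds in DMSO alongside positive and negative controls, then read by ONE-Glo luminescence.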

Structures are written as SMILES. Values joined by “and” are separate entries in the source; they are usually repeats but may differ in a detail not shown here. Identical values can stand only once. Records with an inconclusive call do not appear. More than one record can exist for a structure, and the calls need not agree. Active and inactive are the calls of the source. Unless noted, calls come from the whole dose curve; as a rule, active = well fitted curve in the direction sought with a large enough effect in the repeat runs; inconclusive = weak or mixed curves; inactive = no such curve, though single readings can be large; an effect the other way counts as inactive or inconclusive.

Chain of Thyrotropin receptor (Homo sapiens) (P16473 whole entry, looked up): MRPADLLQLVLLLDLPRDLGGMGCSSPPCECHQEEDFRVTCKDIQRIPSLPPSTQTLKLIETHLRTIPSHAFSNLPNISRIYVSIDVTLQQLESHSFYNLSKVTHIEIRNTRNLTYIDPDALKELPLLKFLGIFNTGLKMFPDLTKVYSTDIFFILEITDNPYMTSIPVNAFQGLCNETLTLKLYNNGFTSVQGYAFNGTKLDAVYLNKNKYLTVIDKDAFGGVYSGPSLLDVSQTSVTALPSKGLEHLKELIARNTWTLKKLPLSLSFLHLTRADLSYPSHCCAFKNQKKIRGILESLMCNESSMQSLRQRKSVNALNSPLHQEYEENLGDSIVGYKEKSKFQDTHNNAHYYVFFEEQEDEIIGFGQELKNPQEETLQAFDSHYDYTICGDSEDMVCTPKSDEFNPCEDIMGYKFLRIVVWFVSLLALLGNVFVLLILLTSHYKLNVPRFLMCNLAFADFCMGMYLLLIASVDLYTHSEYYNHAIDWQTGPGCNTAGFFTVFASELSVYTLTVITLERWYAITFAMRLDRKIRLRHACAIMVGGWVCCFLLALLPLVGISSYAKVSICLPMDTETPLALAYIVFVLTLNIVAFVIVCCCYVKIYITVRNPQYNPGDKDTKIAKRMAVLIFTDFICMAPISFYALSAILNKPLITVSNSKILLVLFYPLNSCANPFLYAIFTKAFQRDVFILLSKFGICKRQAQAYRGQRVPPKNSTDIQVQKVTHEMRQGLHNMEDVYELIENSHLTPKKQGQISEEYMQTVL
Chain of Nuclear receptor subfamily 1 group I member 3 (Homo sapiens) (Q14994 whole entry, looked up): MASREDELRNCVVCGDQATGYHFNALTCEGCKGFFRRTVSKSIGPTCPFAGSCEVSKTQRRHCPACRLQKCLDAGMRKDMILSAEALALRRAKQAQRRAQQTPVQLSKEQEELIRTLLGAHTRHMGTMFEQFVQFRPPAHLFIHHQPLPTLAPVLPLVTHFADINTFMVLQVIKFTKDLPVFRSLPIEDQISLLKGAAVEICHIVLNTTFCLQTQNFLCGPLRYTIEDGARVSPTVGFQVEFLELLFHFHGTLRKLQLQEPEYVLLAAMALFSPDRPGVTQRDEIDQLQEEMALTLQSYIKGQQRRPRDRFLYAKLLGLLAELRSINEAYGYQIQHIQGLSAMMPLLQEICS
Chain of Luciferin 4-monooxygenase (Photinus pyralis) (P08659 whole entry, looked up): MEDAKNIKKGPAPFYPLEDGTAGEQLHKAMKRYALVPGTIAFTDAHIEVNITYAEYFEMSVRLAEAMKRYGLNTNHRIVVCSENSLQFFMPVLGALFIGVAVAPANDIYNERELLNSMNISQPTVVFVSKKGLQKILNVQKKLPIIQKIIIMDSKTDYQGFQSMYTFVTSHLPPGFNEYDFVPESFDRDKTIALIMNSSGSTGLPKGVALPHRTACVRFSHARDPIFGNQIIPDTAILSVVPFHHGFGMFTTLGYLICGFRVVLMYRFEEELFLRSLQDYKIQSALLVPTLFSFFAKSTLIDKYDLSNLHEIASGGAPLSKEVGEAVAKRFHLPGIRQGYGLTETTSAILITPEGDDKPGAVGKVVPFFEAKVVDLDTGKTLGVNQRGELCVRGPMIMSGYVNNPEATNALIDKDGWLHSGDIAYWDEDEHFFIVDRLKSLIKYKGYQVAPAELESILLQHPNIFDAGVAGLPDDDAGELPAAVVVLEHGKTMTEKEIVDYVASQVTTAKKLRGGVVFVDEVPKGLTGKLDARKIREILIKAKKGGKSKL

For the compound `CC(=O)[C@@]1(O)CC[C@H]2[C@@H]3CCC4=CC(=O)CC[C@]4(C)[C@H]3CC[C@@]21C`, the Potency result in test [1], in test [2], in test [3], in [4], in test [5] and in test [6] was “inactive” in each case. For the same compound, the Potency entry in [7], in test [8] and in test [9] was “inactive” throughout.

For the compound `O=S(=O)(O)c1cc(S(=O)(=O)O)c2c(N=Nc3ccccc3)c(O)ccc2c1`, the Potency in [1] was 54.7 µM (active) and 34.4 µM (active). The Potency result in test [2], in [10], in test [11], in [4], in test [5] and in test [7] was “inactive” in each case. The Potency entry in test [8] and in test [13] was “inactive” in each case. The compound was called inactive in [12].

Consider `O=C(c1cc(O)c(O)c(O)c1)c1ccc(O)c(O)c1O`, for which the Potency in [1] was 54.3 µM (active) and 54.5 µM (active). The Potency result in test [14], in test [15], in test [10], in [11], in [3] and in [16] was “inactive” each time. In addition, the Potency result in [17], in test [5], in test [7], in [18], in test [8] and in test [13] was “inactive” each time. In addition, the result in test [12] was inactive.

As to `NCCc1ccc(O)c(O)c1`, in test [1], the Potency was 54.6 µM (active) and inactive. Moreover, the Potency result in test [2], in test [14], in test [3], in test [5], in [7] and in [8] was “inactive” in each case. Further, the Potency result in test [13] and in [9] was “inactive” throughout.

On to `COC(=O)Nc1nc2ccc(Sc3ccccc3)cc2[nH]1`, for which the Potency entry in test [1], in test [14], in [15], in [10], in test [3] and in test [4] was “inactive” each time. The Potency result in test [5], in [7], in test [8] and in test [9] was “inactive” throughout. Also, the Potency is 4.33 µM (active) in test [11]; 692 nM (active) and 848 nM (active) in [13].

For `S=c1nc[nH]c2nc[nH]c12`, the Potency entry in test [2], in test [14], in test [11], in test [3], in [4] and in [5] was “inactive” throughout. For the same compound, the Potency entry in [7] and in [8] was “inactive” in each case. The Potency in test [10] is 1.5 µM (active) and 3.35 µM (active); in test [13], 16.9 µM (active). In [12], the compound was classed as inactive.

Turning to `Cc1ccc(N)c(S(=O)(=O)O)c1`, the Potency result in test [1], in test [2], in test [14], in [15], in test [3] and in test [4] was “inactive” throughout. Besides, the Potency result in test [5], in [6], in [7], in [8] and in [13] was “inactive” each time. Further, the compound was called inactive in test [12].

On to `CC(C)(C)C(=O)C1C(=O)c2ccccc2C1=O`, for which the Potency in test [1] is 60.5 µM (active) and 43.3 µM (active); in test [2], 31.4 µM (active); in [3], 48.1 µM (active) and inactive; in [7], 88.9 µM (active) and 56.6 µM (active). Also, the Potency result in test [10], in [4], in test [5], in test [8], in [13] and in test [9] was “inactive” in each case. Further, the compound was called inactive in test [12].

`CCCCCCCCCC(=O)O`: the Potency entry in test [1], in test [14], in [15], in test [3], in [16] and in [17] was “inactive” throughout. Besides, the Potency result in test [4], in [5], in [6], in test [7], in test [18] and in [8] was “inactive” in each case. Further, the Potency result in test [13] and in test [9] was “inactive” each time. The outcome in test [12] was inactive.

For `O=C(Oc1ccccc1)c1ccc(O)cc1`, the Potency entry in test [1], in test [14], in test [15], in [3], in test [4] and in test [5] was “inactive” each time. Besides, the Potency entry in [6], in test [8] and in [13] was “inactive” in each case. Besides, the Potency in test [2] was 35.8 µM (active) and 35.6 µM (active). Also, the compound was classed as inactive in [12].

As to `CC1COc2ccccc2N1C(=O)C(Cl)Cl` (stereo unspecified), the Potency entry in test [2], in [10], in test [3], in test [4], in test [5] and in [6] was “inactive” throughout. Besides, the Potency entry in [7], in test [8], in test [13] and in test [9] was “inactive” in each case. Also, the Potency in test [14] is 27.3 µM (active); in test [11], 48.5 µM (active). For the same compound, in test [12], the compound was called inactive.

Turning to `Cc1cc(O)cc(C)c1Cl`, the Potency entry in [1], in [2], in test [14], in test [15], in test [3] and in test [4] was “inactive” in each case. The Potency result in [5], in [6], in test [7], in test [8] and in test [13] was “inactive” each time. Further, in [12], the call was inactive.

For `CCC(=O)O`, the Potency result in test [1], in [2], in test [14], in [15], in test [3] and in test [5] was “inactive” throughout. Besides, the Potency result in [6], in test [7], in test [8], in test [13] and in [9] was “inactive” throughout. In addition, in test [12], the call was inactive.
